Screening results deposited in PubChem BioAssay by National Center for Advancing Translational Sciences (NCATS).
An excerpt weighted towards active compounds, which were near 1.3% of everything screened.
TRPV1 potentiator – HTS Assay for Compounds that Act as Potentiators of the Vanilloid Receptor 1. TRPV1-expressing cells, Fluo-8 calcium influx, capsaicin EC20 potentiation. potentiation, % at 8.33 µM. 320,000 compounds, 0.02% hits; in the data active = potentiation above about 80%; inconclusive = between about 30% and that limit
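Fluo-8 calcium influx in TRPV1-expressing cells, kinetic read (ex 480/em 520 nm). Compound added and read 3 min for agonist activity, followed by capsaicin at EC20 final and 2 min further read for enhancement.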
KCNH2 WT inh – qHTS for Inhibitors of KCHN2 3.1: Wildtype qHTS | U2OS, BacMam KCNH2, thallium flux FluxOr; hits give low values | activity change, % at 1.84 µM | 340,000 compounds, 0.37% hits | AID 720551, 2013 | Voltage-gated inwardly rectifying potassium channel KCNH2 (Homo sapiens), Q12809;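 active = maximum activity change below -70%; inconclusive = maximum activity change between -70% and -50%; inactive = maximum activity change above -50%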
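U2OS cells transduced with wild-type KCNH2 virus are loaded with FluxOr dye for 45 min, and thallium flux is measured in kinetic reads before and after stimulation buffer. Rate constants are normalized to DMSO controls.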
TRPV1 agonist – HTS Assay for Compounds that Act as Agonists of the Vanilloid Receptor 1. Transient receptor potential cation channel subfamily V member 1 (Homo sapiens), Q8NER1. TRPV1-expressing cells, Fluo-8 calcium influx, agonist mode. activation, % at 8.33 µM. 320,000 compounds, 0.19% hits; in the data active = activation above about 80%; inconclusive = between about 30% and that limit
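Cells expressing TRPV1 were dye-loaded with Fluo-8 and read kinetically: 10 s baseline, 3 min after compound (agonist portion), then 2 min after EC20 capsaicin (allosteric enhancer portion). Calcium-bound dye fluorescence at 480/520 nm.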
KCNH2 3.1 block – qHTS for Inhibitors of KCHN2 3.1: Mutant qHTS; Potassium voltage-gated channel subfamily H member 2, brain isoform KCNH2 3.1 (human); U2OS KCNH2 3.1, thallium flux FluxOr; hits give low values; activity change, % (tested at about 1.8 µM); 340,000 compounds, 0.95% hits; AID 720553, 2013;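 active = maximum activity change below -70%; inconclusive = maximum activity change from -70% to -50%; inactive = maximum activity change above -50%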;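 also: thallium influx rate constant from kinetic fluorescence after stimulation buffer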
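We transduce U2OS cells with the mutant 3.1 virus, culture them overnight, load FluxOr with Red40 quencher for 45 min, then add stimulation buffer and read kinetically for 2 min to derive a normalized rate constant.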
Numbers stand for hits; - = inactive; ? = inconclusive; . = not tested or not shown.

SMILES | TRPV1 potentiator | KCNH2 WT inh | TRPV1 agonist | KCNH2 3.1 block
COC(=O)C1=C(c2ccc(Cl)c(C(F)(F)F)c2)C[C@@H]2CC[C@H]1N2C(=O)NCc1cc(C)oc1C(F)(F)F | - | - | - | -89
Cc1cc(Cl)ccc1C(=O)C1CCCN(C2CCSCC2)C1 (stereo not given) | - | - | - | -87
Ic1ccccc1CN[C@@H]1C2CCN(CC2)[C@@H]1C(c1ccccc1)c1ccccc1 | - | - | - | -75
CCOc1ccc(-c2c(C)n(-c3ccc(OCC)cc3)c3[n+]2CCCCC3)cc1 | ? | - | - | -112
C=CCn1c(O)c(C=NC2CCN(Cc3ccccc3)CC2)c(=O)[nH]c1=O | - | - | - | -
NN=C1C(Cl)=C(Cl)C(Cl)=C1Cl | . | - | . | -
O=c1cc(C(F)(F)F)c2cc3c4c(c2o1)CCCN4CCC3 | - | -72 | ? | -109
COc1ccc2c(c1)C1(C)CCN(C)CC(C1)C2O (stereo not given) | . | - | . | -
Fc1ccc(C(OCCN2CCCC2)c2ccc(F)cc2)cc1 | - | - | - | -77
O=c1[nH]c(=S)n(Cc2ccc(F)cc2)c(O)c1C=NCCCn1ccnc1 | - | - | - | -84
O=C1NC(=O)C(=Cc2csc3ccccc23)C(=O)N1 | - | -209 | - | -180
COc1ccc(-c2nn(CCC#N)cc2C(=O)NCc2ccccc2)cc1[N+](=O)[O-] | - | - | - | -
Cn1cc(C=C2C(=O)NC(=O)NC2=O)c2ccccc21 | - | - | - | -
CC1=C2CCC3C(CCC4=CC(=O)CCC43C)C2CC1 (stereo not given) | . | - | . | -
CCCCCCn1c(O)c(C=NC2CCN(Cc3ccccc3)CC2)c(=O)[nH]c1=O | - | - | - | -95
Fc1ccccc1CNC1CN2CCC1CC2 (stereo not given) | - | - | - | -
CC(C)CCC1(CCO)C(=O)NC(=S)NC1=O | . | - | . | -
